According to PubChem BioAssay AID1159580 (chemical genetic matrix, 2015):
“And” between values parts separate entries of the source, which are not always exact repeats. Equal entries are not always repeated. Hit rate of the full screen: of about 5,500 compounds, about 2,000 (36%) were called active. About 18% were inconclusive and are not listed. Rule as the data show it: active = normalized growth mostly below about 0.91 (no sharp cut-off); inconclusive = no clear call, values can overlap the other calls; inactive = mostly above about 0.92. The list shows a part of the results.

Test: chemical genetic growth profiling, strain panel (AID 1159580);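 also: tested at 20 µM; growth read once vehicle control cultures reached saturation at 30 °C; 1 = growth at the plate median or of vehicle wells; lower values mean less growth of the strain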
Conditions: S. cerevisiae deletion strains, growth OD

SMILES: CC1=CC(=O)C(C(C)C)=CC1=O
- normalized growth (locus YAL013W, strain DEP1, stronger effect = lower value): 0.784 (active)
- normalized growth (locus YAL021C, strain ccr4, stronger effect = lower value): 0.91 (inactive)
- normalized growth (locus YAL026C, strain drs2, stronger effect = lower value): 0.711 (active)
- normalized growth (locus YAL030W, strain snc1, stronger effect = lower value): 0.914 (active)
- normalized growth (locus YBL061C, strain skt5, stronger effect = lower value): 0.992 (inactive)
- normalized growth (locus YBR009C, strain hhf1, stronger effect = lower value): 0.488 (active)
- normalized growth (locus YBR021W, strain FUR4, stronger effect = lower value): 0.827 (active)
- normalized growth (locus YBR023C, strain chs3, stronger effect = lower value): 0.997 (inactive)
- normalized growth (locus YBR171W, strain sec66, stronger effect = lower value): 0.996 (inactive)
- normalized growth (locus YBR229C, strain ROT2, stronger effect = lower value): 0.984 (inactive)
- normalized growth (locus YBR231C, strain swc5, stronger effect = lower value): 0.956 (inactive)
- normalized growth (locus YBR279W, strain paf1, stronger effect = lower value): 0.98 (inactive)
- normalized growth (locus YCL011C, strain gbp2, stronger effect = lower value): 0.375 (active)
- normalized growth (locus YCL016C, strain dcc1, stronger effect = lower value): 0.984 (inactive)
- normalized growth (locus YCL029C, strain bik1, stronger effect = lower value): 0.926 (inactive)
- normalized growth (locus YCL061C, strain MRC1, stronger effect = lower value): 0.966 (inactive)
- normalized growth (locus YCL069W, strain vba3, stronger effect = lower value): 0.993 (inactive)
- normalized growth (locus YCR088W, strain abp1, stronger effect = lower value): 0.777 (active)
- normalized growth (locus YDL005C, strain med2, stronger effect = lower value): 0.974 (inactive)
- normalized growth (locus YDL035C, strain GPR1, stronger effect = lower value): 0.859 (inactive)
- normalized growth (locus YDL040C, strain nat1, stronger effect = lower value): 0.996 (inactive)
- normalized growth (locus YDL074C, strain BRE1, stronger effect = lower value): 0.797 (inactive)
- normalized growth (locus YDL101C, strain DUN1, stronger effect = lower value): 0.954 (inactive)
- normalized growth (locus YDL185W, strain tfp1, stronger effect = lower value): 0.935 (inactive)
- normalized growth (locus YDL192W, strain arf1, stronger effect = lower value): 0.776 (active)
- normalized growth (locus YDR001C, strain nth1, stronger effect = lower value): 1 (inactive)
- normalized growth (locus YDR069C, strain doa4, stronger effect = lower value): 0.988 (inactive)
- normalized growth (locus YDR101C, strain arx1, stronger effect = lower value): 0.87 (active)
- normalized growth (locus YDR137W, strain rgp1, stronger effect = lower value): 0.665 (active)
- normalized growth (locus YDR159W, strain sac3, stronger effect = lower value): 0.773 (active)
- normalized growth (locus YDR162C, strain NBP2, stronger effect = lower value): 0.858 (inactive)
- normalized growth (locus YDR195W, strain ref2): 1.03 (inactive)
- normalized growth (locus YDR297W, strain sur2, stronger effect = lower value): 0.989 (inactive)
- normalized growth (locus YDR318W, strain mcm21, stronger effect = lower value): 0.878 (active)
- normalized growth (locus YDR335W, strain msn5, stronger effect = lower value): 0.998 (inactive)
- normalized growth (locus YDR388W, stronger effect = lower value): 0.925 (active)
- normalized growth (locus YDR392W, strain spt3, stronger effect = lower value): 0.455 (active)
- normalized growth (locus YDR502C, strain sam2, stronger effect = lower value): 0.857 (active)
- normalized growth (locus YEL003W, strain gim4, stronger effect = lower value): 0.416 (active)
- normalized growth (locus YEL037C, strain rad23, stronger effect = lower value): 0.996 (inactive)
- normalized growth (locus YEL061C, strain CIN8 (second series), stronger effect = lower value): 0.917 (inactive)
- normalized growth (locus YER015W, strain faa2, stronger effect = lower value): 0.989 (inactive)
- normalized growth (locus YER016W, strain bim1, stronger effect = lower value): 1.01 (inactive)
- normalized growth (locus YER110C, stronger effect = lower value): 0.922 (inactive)
- normalized growth (locus YER111C, strain swi4, stronger effect = lower value): 0.994 (inactive)
- normalized growth (locus YER155C, strain BEM2 (second series), stronger effect = lower value): 0.425 (active)
- normalized growth (locus YER155C, strain BEM2, stronger effect = lower value): 0.871 (active)
- normalized growth (locus YER167W, strain BCK2, stronger effect = lower value): 0.897 (active)
- normalized growth (locus YFR010W, strain ubp6, stronger effect = lower value): 0.93 (inactive)
- normalized growth (locus YGL078C, strain dbp3, stronger effect = lower value): 0.932 (inactive)
- normalized growth (locus YGL086W, strain mad1, stronger effect = lower value): 0.846 (active)
- normalized growth (locus YGL167C, strain pmr1, stronger effect = lower value): 0.996 (inactive)
- normalized growth (locus YGL173C, strain kem1, stronger effect = lower value): 0.947 (inactive)
- normalized growth (locus YGL227W, strain vid30, stronger effect = lower value): 0.217 (active)
- normalized growth (locus YGL240W, strain doc1, stronger effect = lower value): 0.938 (inactive)
- normalized growth (locus YGL248W, strain PDE1, stronger effect = lower value): 0.849 (active)
- normalized growth (locus YGL253W, strain hxk2, stronger effect = lower value): 0.956 (inactive)
- normalized growth (locus YGR078C, strain PAC10, stronger effect = lower value): 0.547 (active)
- normalized growth (locus YGR135W, strain pre9, stronger effect = lower value): 0.826 (active)
- normalized growth (locus YGR252W, strain gcn5, stronger effect = lower value): 0.746 (active)
- normalized growth (locus YHR013C, strain ard1, stronger effect = lower value): 0.995 (inactive)
- normalized growth (locus YHR027C, strain rpn1, stronger effect = lower value): 0.996 (inactive)
- normalized growth (locus YHR030C, strain SLT2, stronger effect = lower value): 0.556 (active) and 0.951 (inactive)
- normalized growth (locus YHR079C, strain IRE1 (second series), stronger effect = lower value): 0.935 (inactive)
- normalized growth (locus YHR079C, strain IRE1, stronger effect = lower value): 0.941 (inactive)
- normalized growth (locus YHR094C, strain hxt1, stronger effect = lower value): 0.949 (inactive)
- normalized growth (locus YHR129C, strain ARP1, stronger effect = lower value): 0.864 (active)
- normalized growth (locus YHR142W, strain chs7, stronger effect = lower value): 0.775 (active)
- normalized growth (locus YHR200W, strain rpn10, stronger effect = lower value): 0.911 (active)
- normalized growth (locus YIL066C, strain RNR3, stronger effect = lower value): 0.828 (active)
- normalized growth (locus YIL073C, strain SPO22, stronger effect = lower value): 0.765 (inactive)
- normalized growth (locus YIL125W, strain kgd1, stronger effect = lower value): 0.926 (active)
- normalized growth (locus YIR030C, strain dcg1, stronger effect = lower value): 0.9 (active)
- normalized growth (locus YJL092W, strain hpr5, stronger effect = lower value): 0.989 (inactive)
- normalized growth (locus YJL095W, strain BCK1 (second series), stronger effect = lower value): 0.928 (inactive)
- normalized growth (locus YJL095W, strain BCK1, stronger effect = lower value): 0.468 (active) and 0.942 (inactive)
- normalized growth (locus YJL115W, strain asf1, stronger effect = lower value): 0.981 (inactive)
- normalized growth (locus YJL129C, strain trk1, stronger effect = lower value): 0.65 (active)
- normalized growth (locus YJL134W, strain LCB3, stronger effect = lower value): 0.982 (inactive)
- normalized growth (locus YJL154C, strain vps35, stronger effect = lower value): 0.989 (inactive)
- normalized growth (locus YJL164C, strain tpk1, stronger effect = lower value): 0.785 (active)
- normalized growth (locus YJL166W, strain qcr8, stronger effect = lower value): 0.415 (active)
- normalized growth (locus YJL168C, strain set2, stronger effect = lower value): 0.942 (inactive)
- normalized growth (locus YJL187C, strain SWE1 (second series), stronger effect = lower value): 0.931 (inactive)
- normalized growth (locus YJL187C, strain SWE1, stronger effect = lower value): 0.974 (inactive)
- normalized growth (locus YJR043C, strain POL32, stronger effect = lower value): 0.79 (active)
